# Laboratory results published in paper PMC7862700, “An all-to-all approach to the identification of sequence-specific readers for epigenetic DNA modifications on cytosine”.
# Key:
# Assay in all cases: DAPPL (digital affinity profiling via proximity ligation, sequencing); 10 mM Tris-HCl pH 7.5, 50 mM NaCl, 1 mM DTT, 4% glycerol, room temperature, 30 min; GST-TFs on glutathione beads, 16-mer random dsDNA library, 0.1% formaldehyde crosslink after washing; high values mean tight binding
# Conditions in all cases: protein: recombinant; tags: N-terminal GST; dsDNA, one strand shown
# [1] = biological target: T1, FLI1 (Homo sapiens, UniProt Q01543 1-452)
# T1 sequence: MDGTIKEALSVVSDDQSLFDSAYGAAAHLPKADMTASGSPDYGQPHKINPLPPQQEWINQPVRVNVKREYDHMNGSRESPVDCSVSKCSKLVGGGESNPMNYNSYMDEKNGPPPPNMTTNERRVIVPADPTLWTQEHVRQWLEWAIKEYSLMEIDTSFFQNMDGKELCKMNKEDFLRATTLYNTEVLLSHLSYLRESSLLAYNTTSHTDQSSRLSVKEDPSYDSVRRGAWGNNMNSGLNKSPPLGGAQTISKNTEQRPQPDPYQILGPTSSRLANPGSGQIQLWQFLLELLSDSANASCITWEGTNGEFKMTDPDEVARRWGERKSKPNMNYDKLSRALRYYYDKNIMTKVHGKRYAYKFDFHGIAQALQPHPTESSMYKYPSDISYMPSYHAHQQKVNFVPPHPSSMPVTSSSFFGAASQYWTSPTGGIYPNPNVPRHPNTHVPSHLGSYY
# In short: (§1)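 Human transcription factors carrying a GST fusion were produced in yeast, bound to glutathione beads, tagged with DNA barcodes and pooled together with a tag-only sample. Each pool was held with 200 nmole of a random double-stranded 16-mer DNA library in Tris/NaCl/DTT/glycerol buffer for 30 min at room temperature, then washed, crosslinked in 0.1% formaldehyde, proximity-ligated with BsaI/T4 ligase (1 h, 37 °C), PCR-amplified and sequenced on an Illumina NextSeq500. Binding signal is the read frequency of each hexamer for a given factor divided by its frequency in the tag-only sample.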
# [2] = biological target: T2, ELK1 (Homo sapiens, UniProt P19419 1-428)
# T2 sequence: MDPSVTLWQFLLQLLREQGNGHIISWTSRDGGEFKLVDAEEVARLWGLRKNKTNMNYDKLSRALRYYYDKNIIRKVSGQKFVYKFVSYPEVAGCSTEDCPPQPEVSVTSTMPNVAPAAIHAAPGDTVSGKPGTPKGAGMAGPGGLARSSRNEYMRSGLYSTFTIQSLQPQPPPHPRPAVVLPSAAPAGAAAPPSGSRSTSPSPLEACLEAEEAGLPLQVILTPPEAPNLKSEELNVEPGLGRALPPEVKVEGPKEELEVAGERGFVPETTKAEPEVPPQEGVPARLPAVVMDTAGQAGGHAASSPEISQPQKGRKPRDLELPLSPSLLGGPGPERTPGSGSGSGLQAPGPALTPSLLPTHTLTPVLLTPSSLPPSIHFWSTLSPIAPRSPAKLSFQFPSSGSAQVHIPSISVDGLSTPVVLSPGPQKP
# In short: as §1
# [3] = biological target: T3, GABPA (Homo sapiens, UniProt Q06546 1-454)
# T3 sequence: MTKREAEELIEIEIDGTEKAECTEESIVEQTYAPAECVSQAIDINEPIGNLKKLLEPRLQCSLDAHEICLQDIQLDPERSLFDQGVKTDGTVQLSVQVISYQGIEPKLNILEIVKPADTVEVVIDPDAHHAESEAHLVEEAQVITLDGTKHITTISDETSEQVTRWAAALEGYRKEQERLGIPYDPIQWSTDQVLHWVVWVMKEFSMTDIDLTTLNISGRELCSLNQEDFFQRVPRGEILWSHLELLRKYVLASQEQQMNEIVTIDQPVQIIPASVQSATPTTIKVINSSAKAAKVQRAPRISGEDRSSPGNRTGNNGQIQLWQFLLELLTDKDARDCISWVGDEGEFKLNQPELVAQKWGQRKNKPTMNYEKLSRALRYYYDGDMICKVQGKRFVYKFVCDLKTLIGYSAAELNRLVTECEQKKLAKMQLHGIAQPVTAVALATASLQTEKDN
# In short: as §1
# [4] = biological target: T4, ERG (Homo sapiens, UniProt P11308 1-479)
# T4 sequence: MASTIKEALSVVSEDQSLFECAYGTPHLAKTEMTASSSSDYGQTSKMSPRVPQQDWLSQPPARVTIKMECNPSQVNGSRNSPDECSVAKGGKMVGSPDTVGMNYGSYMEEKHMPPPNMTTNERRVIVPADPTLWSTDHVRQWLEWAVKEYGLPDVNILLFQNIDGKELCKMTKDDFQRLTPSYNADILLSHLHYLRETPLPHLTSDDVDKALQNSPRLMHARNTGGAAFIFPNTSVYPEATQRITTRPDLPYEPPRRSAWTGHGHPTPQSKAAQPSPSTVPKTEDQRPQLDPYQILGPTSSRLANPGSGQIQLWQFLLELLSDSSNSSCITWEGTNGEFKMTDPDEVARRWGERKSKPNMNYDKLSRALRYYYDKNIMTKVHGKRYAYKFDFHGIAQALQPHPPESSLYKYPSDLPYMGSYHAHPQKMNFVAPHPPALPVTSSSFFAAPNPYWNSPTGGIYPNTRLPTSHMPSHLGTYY
# In short: as §1
# [5] = biological target: ELF1 (Homo sapiens, UniProt P32519 1-619)
# ELF1, sequence (P32519 whole entry): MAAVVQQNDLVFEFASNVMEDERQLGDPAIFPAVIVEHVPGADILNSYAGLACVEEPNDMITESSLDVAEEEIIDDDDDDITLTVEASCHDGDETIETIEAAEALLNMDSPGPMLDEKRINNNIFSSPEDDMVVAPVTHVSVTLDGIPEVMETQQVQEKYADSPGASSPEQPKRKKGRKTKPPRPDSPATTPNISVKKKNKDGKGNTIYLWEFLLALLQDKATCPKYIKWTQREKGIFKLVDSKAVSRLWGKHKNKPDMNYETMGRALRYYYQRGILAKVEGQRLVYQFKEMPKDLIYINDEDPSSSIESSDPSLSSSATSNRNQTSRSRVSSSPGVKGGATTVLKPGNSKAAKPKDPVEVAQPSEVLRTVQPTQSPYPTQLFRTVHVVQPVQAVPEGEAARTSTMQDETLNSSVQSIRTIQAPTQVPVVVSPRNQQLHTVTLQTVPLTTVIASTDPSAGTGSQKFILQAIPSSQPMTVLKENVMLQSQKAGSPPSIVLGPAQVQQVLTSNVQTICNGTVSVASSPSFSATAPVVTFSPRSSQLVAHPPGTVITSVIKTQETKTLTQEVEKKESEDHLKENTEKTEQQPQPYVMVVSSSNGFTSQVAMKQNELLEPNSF
# In short: as §1
# [6] = biological target: T5, EHF (Homo sapiens, UniProt Q9NZC4 1-300)
# T5 sequence: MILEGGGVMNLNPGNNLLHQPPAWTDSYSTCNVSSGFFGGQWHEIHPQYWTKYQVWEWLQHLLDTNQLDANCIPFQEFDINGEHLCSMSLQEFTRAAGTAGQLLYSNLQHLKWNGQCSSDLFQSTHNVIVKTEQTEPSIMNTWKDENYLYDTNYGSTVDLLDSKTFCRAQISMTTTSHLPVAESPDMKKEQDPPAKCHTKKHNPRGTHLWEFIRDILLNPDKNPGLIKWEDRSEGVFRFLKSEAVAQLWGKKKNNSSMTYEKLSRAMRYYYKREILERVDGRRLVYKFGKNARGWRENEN
# In short: as §1
# [7] = biological target: SPI1 (Homo sapiens, UniProt P17947 1-270)
# In short: as §1
# [8] = biological target: T6, ELK3 (Homo sapiens, UniProt P41970 1-407)
# T6 sequence: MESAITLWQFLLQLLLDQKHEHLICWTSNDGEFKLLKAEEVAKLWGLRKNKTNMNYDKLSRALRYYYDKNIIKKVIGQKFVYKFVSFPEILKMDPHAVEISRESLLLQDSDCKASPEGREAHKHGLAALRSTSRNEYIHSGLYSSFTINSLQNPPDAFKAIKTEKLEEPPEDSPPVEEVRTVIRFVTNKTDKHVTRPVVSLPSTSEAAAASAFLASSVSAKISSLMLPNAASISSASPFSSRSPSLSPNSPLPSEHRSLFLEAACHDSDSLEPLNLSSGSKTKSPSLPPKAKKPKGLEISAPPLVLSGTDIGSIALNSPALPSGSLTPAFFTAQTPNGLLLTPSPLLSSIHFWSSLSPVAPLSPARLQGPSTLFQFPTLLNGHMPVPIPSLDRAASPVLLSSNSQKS
# In short: as §1
# [9] = biological target: T7, FEV (Homo sapiens, UniProt Q99581 1-238)
# T7 sequence: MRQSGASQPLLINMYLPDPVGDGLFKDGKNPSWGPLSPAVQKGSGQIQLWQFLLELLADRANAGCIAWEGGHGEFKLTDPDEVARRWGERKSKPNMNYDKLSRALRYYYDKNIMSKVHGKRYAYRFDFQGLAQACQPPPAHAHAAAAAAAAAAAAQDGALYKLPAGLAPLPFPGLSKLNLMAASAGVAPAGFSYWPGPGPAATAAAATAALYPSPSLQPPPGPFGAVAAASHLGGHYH
# In short: as §1
# [10] = biological target: ETV5 (Homo sapiens, UniProt P41161 1-510)
# ETV5, sequence (P41161 whole entry): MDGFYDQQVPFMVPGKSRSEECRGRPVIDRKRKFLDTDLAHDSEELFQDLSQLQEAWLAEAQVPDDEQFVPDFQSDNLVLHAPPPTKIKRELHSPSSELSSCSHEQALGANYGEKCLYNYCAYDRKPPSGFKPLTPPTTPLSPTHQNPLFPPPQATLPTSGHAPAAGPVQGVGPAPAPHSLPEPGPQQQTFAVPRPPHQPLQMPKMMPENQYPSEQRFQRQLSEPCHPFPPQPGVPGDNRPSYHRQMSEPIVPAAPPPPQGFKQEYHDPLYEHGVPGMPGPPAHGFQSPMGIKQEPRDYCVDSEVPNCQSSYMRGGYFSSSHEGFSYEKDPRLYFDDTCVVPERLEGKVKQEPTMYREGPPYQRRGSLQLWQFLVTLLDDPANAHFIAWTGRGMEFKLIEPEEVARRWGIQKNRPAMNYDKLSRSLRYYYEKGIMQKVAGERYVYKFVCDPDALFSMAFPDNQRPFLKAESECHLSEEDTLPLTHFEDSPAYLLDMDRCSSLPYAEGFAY
# In short: as §1
# [11] = biological target: T8, SPIC (Homo sapiens, UniProt Q8N5J4 1-248)
# T8 sequence: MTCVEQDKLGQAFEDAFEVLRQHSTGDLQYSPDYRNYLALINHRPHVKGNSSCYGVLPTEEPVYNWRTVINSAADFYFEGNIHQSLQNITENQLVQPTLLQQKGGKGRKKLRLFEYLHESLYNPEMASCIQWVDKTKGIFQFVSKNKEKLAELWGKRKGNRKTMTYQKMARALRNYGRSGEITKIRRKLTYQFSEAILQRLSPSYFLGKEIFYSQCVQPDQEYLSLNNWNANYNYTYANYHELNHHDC
# In short: as §1
# [12] = biological target: ELF4 (Homo sapiens, UniProt Q99607 1-663)
# ELF4, sequence (Q99607 whole entry): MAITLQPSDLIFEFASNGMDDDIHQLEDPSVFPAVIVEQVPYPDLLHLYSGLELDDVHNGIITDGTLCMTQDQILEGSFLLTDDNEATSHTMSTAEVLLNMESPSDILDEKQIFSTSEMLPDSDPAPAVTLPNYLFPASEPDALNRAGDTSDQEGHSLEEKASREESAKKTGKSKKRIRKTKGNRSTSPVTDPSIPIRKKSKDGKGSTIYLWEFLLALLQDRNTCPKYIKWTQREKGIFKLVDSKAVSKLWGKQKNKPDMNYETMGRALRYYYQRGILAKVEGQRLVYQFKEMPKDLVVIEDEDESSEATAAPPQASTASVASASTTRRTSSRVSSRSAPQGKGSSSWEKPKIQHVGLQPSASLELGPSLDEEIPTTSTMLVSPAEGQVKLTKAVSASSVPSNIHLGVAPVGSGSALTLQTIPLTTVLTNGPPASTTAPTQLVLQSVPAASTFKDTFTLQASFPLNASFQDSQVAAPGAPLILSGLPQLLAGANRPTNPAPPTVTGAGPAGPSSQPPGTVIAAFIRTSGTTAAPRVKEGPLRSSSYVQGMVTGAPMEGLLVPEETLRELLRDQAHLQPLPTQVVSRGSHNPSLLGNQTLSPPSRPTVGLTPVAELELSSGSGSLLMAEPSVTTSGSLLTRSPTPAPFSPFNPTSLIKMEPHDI
# In short: as §1
# [13] = biological target: ETV1 (Homo sapiens, UniProt P50549 1-477)
# ETV1, sequence (P50549 whole entry): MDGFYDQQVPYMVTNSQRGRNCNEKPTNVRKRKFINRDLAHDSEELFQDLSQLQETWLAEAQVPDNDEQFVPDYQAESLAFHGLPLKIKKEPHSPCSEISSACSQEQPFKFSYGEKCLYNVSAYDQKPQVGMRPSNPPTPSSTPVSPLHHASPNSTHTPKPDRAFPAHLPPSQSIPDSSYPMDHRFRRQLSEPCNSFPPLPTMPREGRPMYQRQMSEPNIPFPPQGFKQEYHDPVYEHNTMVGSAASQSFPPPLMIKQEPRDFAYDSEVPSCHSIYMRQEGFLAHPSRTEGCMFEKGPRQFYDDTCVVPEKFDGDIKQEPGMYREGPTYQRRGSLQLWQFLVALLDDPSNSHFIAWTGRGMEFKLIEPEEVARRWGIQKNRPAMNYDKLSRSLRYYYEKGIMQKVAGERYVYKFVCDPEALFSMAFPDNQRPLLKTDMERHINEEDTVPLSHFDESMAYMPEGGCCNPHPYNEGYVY
# In short: as §1
# [14] = biological target: T9, ERF (Homo sapiens, UniProt P50548 1-548)
# T9 sequence: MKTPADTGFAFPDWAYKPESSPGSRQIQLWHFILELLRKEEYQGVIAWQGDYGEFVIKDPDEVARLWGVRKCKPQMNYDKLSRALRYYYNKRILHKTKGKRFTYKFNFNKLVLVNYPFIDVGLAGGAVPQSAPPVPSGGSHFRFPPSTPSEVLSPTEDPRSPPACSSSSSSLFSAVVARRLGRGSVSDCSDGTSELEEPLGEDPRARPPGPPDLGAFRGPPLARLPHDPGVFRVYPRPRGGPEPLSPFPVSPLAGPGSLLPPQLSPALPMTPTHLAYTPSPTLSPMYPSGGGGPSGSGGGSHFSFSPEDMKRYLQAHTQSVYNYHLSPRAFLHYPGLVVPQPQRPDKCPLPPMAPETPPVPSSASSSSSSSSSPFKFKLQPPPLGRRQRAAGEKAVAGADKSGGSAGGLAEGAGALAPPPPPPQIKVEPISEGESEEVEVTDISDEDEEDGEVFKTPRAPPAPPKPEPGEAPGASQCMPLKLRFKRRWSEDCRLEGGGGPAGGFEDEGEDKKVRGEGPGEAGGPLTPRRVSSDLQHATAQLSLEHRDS
# In short: as §1
# [15] = biological target: T10, ETV3L (Homo sapiens, UniProt Q6ZN32 1-361)
# T10 sequence: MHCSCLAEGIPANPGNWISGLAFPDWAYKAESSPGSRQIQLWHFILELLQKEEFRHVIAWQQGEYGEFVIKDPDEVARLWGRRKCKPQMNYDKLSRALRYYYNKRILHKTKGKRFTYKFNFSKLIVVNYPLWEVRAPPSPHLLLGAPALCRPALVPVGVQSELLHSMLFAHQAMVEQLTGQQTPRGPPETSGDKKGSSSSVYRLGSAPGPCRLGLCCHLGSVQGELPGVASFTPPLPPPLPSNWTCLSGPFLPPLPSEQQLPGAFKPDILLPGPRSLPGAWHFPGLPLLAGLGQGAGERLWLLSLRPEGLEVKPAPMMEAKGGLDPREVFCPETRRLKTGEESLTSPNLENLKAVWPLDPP
# In short: as §1
# [16] = biological target: T11, ETS2 (Homo sapiens, UniProt P15036 1-469)
# T11 sequence: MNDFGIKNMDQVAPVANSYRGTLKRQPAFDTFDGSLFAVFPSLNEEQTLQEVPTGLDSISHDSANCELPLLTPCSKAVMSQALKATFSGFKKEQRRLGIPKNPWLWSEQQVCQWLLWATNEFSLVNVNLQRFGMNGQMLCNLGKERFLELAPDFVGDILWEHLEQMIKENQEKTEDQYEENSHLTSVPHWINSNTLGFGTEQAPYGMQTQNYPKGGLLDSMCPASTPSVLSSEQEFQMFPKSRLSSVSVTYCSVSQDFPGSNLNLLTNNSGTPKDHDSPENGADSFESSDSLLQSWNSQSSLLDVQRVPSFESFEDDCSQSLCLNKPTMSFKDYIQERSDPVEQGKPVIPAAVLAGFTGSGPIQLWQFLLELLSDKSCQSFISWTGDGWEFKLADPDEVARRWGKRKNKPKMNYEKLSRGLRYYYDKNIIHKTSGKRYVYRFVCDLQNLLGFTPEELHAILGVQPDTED
# In short: as §1
# [17] = biological target: T12, ETV3 (Homo sapiens, UniProt P41162-2 1-143)
# T12 sequence: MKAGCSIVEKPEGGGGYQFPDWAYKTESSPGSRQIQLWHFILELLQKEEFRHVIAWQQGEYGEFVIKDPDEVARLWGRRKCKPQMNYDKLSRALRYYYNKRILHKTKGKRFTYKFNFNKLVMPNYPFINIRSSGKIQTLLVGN
# In short: as §1
# [18] = biological target: ETV6 (Homo sapiens, UniProt P41212 1-452)
# ETV6, sequence (P41212 whole entry): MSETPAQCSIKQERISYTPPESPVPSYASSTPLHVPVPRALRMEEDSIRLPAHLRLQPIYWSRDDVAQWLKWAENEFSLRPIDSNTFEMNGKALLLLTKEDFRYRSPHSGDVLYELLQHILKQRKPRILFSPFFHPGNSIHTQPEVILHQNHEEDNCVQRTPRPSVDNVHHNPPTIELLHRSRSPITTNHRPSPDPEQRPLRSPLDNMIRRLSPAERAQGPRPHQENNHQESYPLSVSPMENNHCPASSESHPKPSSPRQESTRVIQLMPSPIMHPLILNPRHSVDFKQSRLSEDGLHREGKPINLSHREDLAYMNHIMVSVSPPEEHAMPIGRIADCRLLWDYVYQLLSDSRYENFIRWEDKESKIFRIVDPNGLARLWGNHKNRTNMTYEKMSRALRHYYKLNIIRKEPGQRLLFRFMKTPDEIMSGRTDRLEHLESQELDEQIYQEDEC
# In short: as §1
sequence,measurement,setting,value
GCCGCC,binding signal,[1],"1.21 fold enrichment (6-mer frequency, TF over GST control)"
same,binding signal,[2],"1.1 fold enrichment (6-mer frequency, TF over GST control)"
same,binding signal,[3],"1.16 fold enrichment (6-mer frequency, TF over GST control)"
same,binding signal,[4],"1.02 fold enrichment (6-mer frequency, TF over GST control)"
same,binding signal,[5],"1 fold enrichment (6-mer frequency, TF over GST control)"
same,binding signal,[6],"1.05 fold enrichment (6-mer frequency, TF over GST control)"
same,binding signal,[7],"1.13 fold enrichment (6-mer frequency, TF over GST control)"
same,binding signal,[8],"1.15 fold enrichment (6-mer frequency, TF over GST control)"
same,binding signal,[9],"1.05 fold enrichment (6-mer frequency, TF over GST control)"
same,binding signal,[10],"1.04 fold enrichment (6-mer frequency, TF over GST control)"
same,binding signal,[11],"1.03 fold enrichment (6-mer frequency, TF over GST control)"
same,binding signal,[12],"1.08 fold enrichment (6-mer frequency, TF over GST control)"
same,binding signal,[13],"1.12 fold enrichment (6-mer frequency, TF over GST control)"
same,binding signal,[14],"1.03 fold enrichment (6-mer frequency, TF over GST control)"
same,binding signal,[15],"1 fold enrichment (6-mer frequency, TF over GST control)"
same,binding signal,[16],"1.01 fold enrichment (6-mer frequency, TF over GST control)"
same,binding signal,[17],"1.11 fold enrichment (6-mer frequency, TF over GST control)"
same,binding signal,[18],"1.02 fold enrichment (6-mer frequency, TF over GST control)"
